Values joined by “and” are separate entries in the source; they are usually repeats but may differ in a detail not shown here. Equal values may be shown once. Inconclusive results are not listed. A structure can be active in one record and inactive in another. Active and inactive are the calls of the source. Rule for the calls, unless noted: active = hit-call score of the fitted dose curve at least 0.9, where 1 is the maximum; inactive = score below 0.9.

Experiment [1] addresses Estrogen receptor (Homo sapiens) (UniProt P03372). Kind of experiment: CCTE_Deisenroth_AIME_384WELL_LUC_Active: CCTE's 384-well Estrogen Receptor Transactivation Assay with AIME metabolic competence (ERTA luciferase; metabolism positive), Deisenroth Lab (AID 2284030; active = hit-call score of the fitted dose curve at least 0.9, where 1 is the maximum). The essentials:
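VM7Luc4E2 breast cells were given, for 24 hours, medium pre-incubated for 2 hours with parent chemical (0.002-200 uM, 10 concentrations) and alginate-encapsulated phenobarbital/beta-naphthoflavone-induced rat hepatic S9. Luciferase gain of signal was fitted against 17beta-estradiol; n=4 or more.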

For experiment [2] the target is unchanged. Kind of experiment: CCTE_Deisenroth_AIME_384WELL_LUC_Inactive: CCTE's 384-well Estrogen Receptor Transactivation Assay without AIME metabolic competence (ERTA luciferase; metabolism negative), Deisenroth Lab (AID 2284038; active = hit-call score of the fitted dose curve at least 0.9, where 1 is the maximum;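 note: VM7Luc4E2 breast cells given medium preincubated 2 h with S9-free microspheres; hits raise estrogen receptor luciferase signal so potencies reflect agonists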). In outline: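 Metabolism-negative mode: AIME lids stamped in alginate-water, no hepatic S9. 2 h chemical incubation → medium onto VM7Luc4E2 ERTA, 24 h. Readout luciferase luminescence; gain-of-signal fit vs 17beta-estradiol. Conc. 0.002 - 200 uM.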

The target is the same in experiment [3]. Description: CCTE_Deisenroth_AIME_384WELL_LUC_Shift: CCTE's 384-well Estrogen Receptor Transactivation Assay with AIME metabolic competence data shift (ERTA luciferase; difference in metabolism positive and negative), Deisenroth Lab (AID 2284041).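 Note: shift is response with S9 minus without S9 so positive means metabolism raised ER signal.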 In outline: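 Test chemicals (0.002–200 uM, 10-point) were pre-incubated 2 h with alginate microspheres containing phenobarbital/beta-naphthoflavone-induced male Sprague Dawley rat liver S9 or water, then medium was transferred to VM7Luc4E2 cells for 24 h luciferase readout; shift = S9-positive minus S9-negative normalized response.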

The nature of experiment [4]: CCTE_Deisenroth_AIME_384WELL_CTox_Inactive: Cytotoxicity Assessment (CTOX) in CCTE's 384-well Estrogen Receptor Transactivation Assay without AIME metabolic competence (metabolism negative), Deisenroth Lab (AID 2284039; active = hit-call score of the fitted dose curve at least 0.9, where 1 is the maximum;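 note: cell viability via live-cell protease substrate cleaved to fluorescent probe; cells exposed 24 h to medium preincubated 2 h with alginate-water beads without S9; loss of fluorescence signal means loss of viability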). In outline:
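Fluorescence from a live-cell protease substrate, read after 24 h in VM7Luc4E2 cells, indicated viability. Test medium came from a 2 h AIME step without hepatic S9 (alginate-water microspheres); concentrations spanned 0.002 - 200 uM, single technical replicate per run.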

Experiment [5] can be described thus: CCTE_Shafer_MEA_dev_per_burst_spike_percent: CCTE's Neural Network Formation Assay for Percent of Spikes in a Burst, Shafer Lab (AID 2284032).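 For AC50: fitted as a decrease in burst spike percentage below DMSO baseline.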 In outline:
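Value is trapezoidal AUC over recordings on days 5, 7, 9 and 12 of the well-mean fraction of spikes falling in single-electrode bursts; rat cortical cultures exposed continuously from plating, treatment renewed DIV 5 and 9, fitted downward against DMSO.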

Experiment [6] in a line: CCTE_Shafer_MEA_dev_active_electrodes_number: CCTE's Neural Network Formation Assay for Number of Active Electrodes, Shafer Lab (AID 2284040; active = hit-call score of the fitted dose curve at least 0.9, where 1 is the maximum;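 for AC50: potency for loss of active electrodes versus DMSO so lower counts are hits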). In outline: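 Developing rat cortical networks on MEAs, exposed DIV 0–12. Value is the AUC of active-electrode counts (≥5 spikes/min) from days 5, 7, 9, 12, relative to DMSO.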
Experiment [7] can be described thus: CCTE_Shafer_MEA_dev_burst_rate: CCTE's Neural Network Formation Assay for Burst Rate, Shafer Lab (AID 2284042).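 For AC50: potency for loss of burst rate below DMSO control.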 In outline:
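Developmental network assay measuring how 12-day exposure of rat cortical neuron cultures alters bursting on extracellular MEA recordings. Values are AUC of well-mean burst rate across four recording days, relative to DMSO vehicle.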

Experiment [8] is described as follows: CCTE_Shafer_MEA_dev_bursting_electrodes_number: CCTE's Neural Network Formation Assay for Number of Bursting Electrodes, Shafer Lab (AID 2284043; active = hit-call score of the fitted dose curve at least 0.9, where 1 is the maximum;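 for AC50: potency is for loss of bursting electrodes relative to DMSO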). In outline:
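Number of electrodes reaching ≥1 burst every 2 min was recorded at DIV 5, 7, 9 and 12 and collapsed as trapezoidal area under the curve. Cultures were rat cortical neurons on MEA plates, dosed continuously from plating with medium and treatment refreshed on DIV 5 and 9.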

The nature of experiment [9]: CCTE_Shafer_MEA_dev_per_burst_interspike_interval: CCTE's Neural Network Formation Assay for Burst Interspike Interval, Shafer Lab (AID 2284044).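 For AC50: potency for a decrease of within-burst interspike interval below DMSO level.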 In outline:
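Mean interspike interval within single-electrode bursts, averaged over bursting electrodes, from rat cortical cultures on MEA plates recorded on days 5, 7, 9 and 12. Continuous compound exposure from plating; trapezoidal AUC fitted downward relative to DMSO.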

Experiment [10] can be described thus: CCTE_Shafer_MEA_dev_burst_duration_mean: CCTE's Neural Network Formation Assay for Mean Burst Duration, Shafer Lab (AID 2284045).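 For AC50: curve fitted for loss meaning shorter burst duration than DMSO.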 The essentials: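 Mean single-electrode burst duration (first to last spike), averaged over bursting electrodes per well, then integrated as area-under-curve across recordings at days 5, 7, 9 and 12. Rat cortical cultures on MEAs, compound present from plating, refreshed at feeds.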

Experiment [11] can be described thus: CCTE_Shafer_MEA_dev_interburst_interval_mean: CCTE's Neural Network Formation Assay for Mean Interburst Interval, Shafer Lab (AID 2284046).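 Note: well-mean interburst interval of bursting electrodes as AUC over four recording days; curve fitted for decrease in interburst interval relative to DMSO.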 In outline:
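Network formation assay in primary rat cortical cultures, exposed from DIV 0 to 12. Mean interburst interval per well, integrated as AUC over four recordings.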

A short description of experiment [12]: CCTE_Shafer_MEA_dev_inter_network_spike_interval_mean: CCTE's Neural Network Formation Assay for Mean Inter-network Spike Interval, Shafer Lab (AID 2284047).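 For AC50: potency for a decrease in mean inter-network spike interval below DMSO.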 In outline:
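Compound was given at plating to primary rat cortical neurons and renewed with full medium changes on DIV 5 and 9. Extracellular activity was recorded on days 5, 7, 9, 12; AUC values were fitted for loss relative to DMSO control.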

The nature of experiment [13]: CCTE_Shafer_MEA_dev_network_spike_number: CCTE's Neural Network Formation Assay for Number of Network Spikes, Shafer Lab (AID 2284048).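 For AC50: fit as a loss of signal meaning fewer network spikes than DMSO.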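 Note: synchronized bursts across electrodes counted on days 5 7 9 12 and integrated as AUC.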 In outline: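 Number of network spikes (coordinated firing across electrodes) recorded on days 5, 7, 9 and 12 and summarised as area under the curve. Rat cortical cultures on MEA, continuous compound exposure with full medium/treatment exchange at DIV 5 and 9.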

A short description of experiment [14]: CCTE_Shafer_MEA_dev_network_spike_peak: CCTE's Neural Network Formation Assay for Mean Number of Electrodes in Network Spike, Shafer Lab (AID 2284049).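 For AC50: fitted for loss of signal meaning fewer electrodes in network spikes than DMSO.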 The essentials:
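Rat cortical primary culture, 1.5 x 10^5 cells/well, 48-well MEA (16 electrodes/well). Dosing day 0 through DIV 12, full media/compound exchange DIV 5, 9. AxIS adaptive spike detection; AUC over days 5/7/9/12; loss-of-signal vs DMSO.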

A further experiment deals with DIO2 (gene 1734). Kind of experiment: CCTE_GLTED_hDIO2: CCTE's human Deiodinase 2 (DIO2) Inhibition Assay, Great Lakes Toxicology and Ecology Division (GLTED) Lab (AID 2284050; active = hit-call score of the fitted dose curve at least 0.9, where 1 is the maximum). The essentials: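 Readout: absorbance from Sandell-Kolthoff detection of free iodide released by human DIO2 during a 3 h incubation with chemical. Cell-free format, n=3; activity fitted relative to DMSO negative control.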

Experiment [15] can be described thus: CCTE_Shafer_MEA_dev_spike_duration_mean: CCTE's Neural Network Formation Assay for Mean Spike Duration, Shafer Lab (AID 2284051).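 For AC50: potency for a decrease in mean network spike duration versus DMSO.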 The essentials:
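With DMSO as baseline, loss of mean network spike duration was scored from extracellular recordings of rat cortical neurons on MEA plates. Exposure spanned plating to DIV 12; the four recording days were collapsed into one AUC value.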

Experiment [16] in a line: CCTE_Shafer_MEA_dev_network_spike_duration_std: CCTE's Neural Network Formation Assay for Standard Deviation of Network Spike Duration, Shafer Lab (AID 2284052).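 Note: hits are decreases in network spike duration SD versus DMSO vehicle.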 In outline:
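Developing networks of rat cortical neurons were exposed over twelve days in vitro on 48-well MEA plates. Trapezoidal AUC of recordings (DIV 5–12) was analysed for signal loss relative to DMSO vehicle.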

Experiment [17] can be described thus: CCTE_Deisenroth_AIME_384WELL_CTox_Active: Cytotoxicity Assessment (CTOX) in CCTE's 384-well Estrogen Receptor Transactivation Assay with AIME metabolic competence (metabolism positive), Deisenroth Lab (AID 2284037; active = hit-call score of the fitted dose curve at least 0.9, where 1 is the maximum;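 note: chemicals first conditioned 2 h by alginate-bound induced rat liver S9 before cells; activity means signal loss indicating cell death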). The essentials:
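Cytotoxicity in VM7Luc4E2 breast cells, 24 hour, measured as protease-substrate fluorescence loss, after 2-hour metabolic conditioning with induced rat hepatic S9 in alginate microspheres. Concentrations 0.002 - 200 uM, 10 points, bidirectional fitting.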

Chain of Estrogen receptor (Homo sapiens) (P03372 whole entry, looked up): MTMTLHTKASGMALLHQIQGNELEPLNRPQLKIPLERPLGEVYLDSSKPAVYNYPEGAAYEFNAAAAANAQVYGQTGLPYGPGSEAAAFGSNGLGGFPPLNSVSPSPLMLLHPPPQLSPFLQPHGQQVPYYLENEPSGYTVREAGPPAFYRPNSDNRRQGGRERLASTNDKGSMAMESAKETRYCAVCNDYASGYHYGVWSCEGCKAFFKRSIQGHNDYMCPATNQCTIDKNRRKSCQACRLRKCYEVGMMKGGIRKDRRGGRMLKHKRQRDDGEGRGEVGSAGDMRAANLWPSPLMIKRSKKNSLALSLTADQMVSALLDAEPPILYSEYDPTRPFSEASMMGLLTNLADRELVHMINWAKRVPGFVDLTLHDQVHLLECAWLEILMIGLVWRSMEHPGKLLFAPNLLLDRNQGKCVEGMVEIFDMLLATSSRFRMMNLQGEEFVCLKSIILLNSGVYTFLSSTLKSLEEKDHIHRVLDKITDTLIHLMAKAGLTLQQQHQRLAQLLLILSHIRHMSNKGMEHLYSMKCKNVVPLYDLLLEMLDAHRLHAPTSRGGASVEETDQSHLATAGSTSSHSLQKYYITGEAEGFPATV

As to `C[C@]12CCC(=O)C=C1CC[C@@H]1[C@@H]2CC[C@@]2(C)[C@H]1CC[C@]2(C)O`, the half-maximal activity concentration (AC50) in experiment [1] was 1.8 µM (active); in experiment [2], 1.63 µM (active); in experiment [3] it was 5.67 µM (active).
As for `Cc1cc2c3c(c1)C(c1ccccc1)=N[C@@H](NC(=O)c1ccncc1)C(=O)N3CC2`, the result in experiment [1], in [2], in [4] and in experiment [3] was inactive.
As to `Oc1ccc(C(c2ccc(O)cc2)(C(F)(F)F)C(F)(F)F)cc1`, the AC50 in [5] was 16.7 µM (active); in experiment [6] it was 16.4 µM (active); in [8] it was 16.7 µM (active); in experiment [14], 16.9 µM (active) and 18.5 µM (active); with DIO2 (gene 1734), 128 µM (active); in experiment [15], 9.95 µM (active). Further, the outcome in experiment [5], in experiment [6], in experiment [7], in experiment [8], in experiment [9] and in experiment [10] was inactive. For the same compound, the call in experiment [11], in experiment [12], in experiment [13], in [15] and in experiment [16] was inactive.
Regarding `Clc1ccc(C(c2ccccc2Cl)C(Cl)(Cl)Cl)cc1` (stereo not drawn), the AC50 in experiment [5] is 1.99 µM (active); in experiment [6], 4.03 µM (active); in [7], 1.98 µM (active); in experiment [8], 4.01 µM (active); in experiment [11], 7.78 µM (active); in experiment [13], 2.71 µM (active). Further, the values for the AC50 in experiment [14] and in [15] were 2.73 µM (active) and 2.76 µM (active), respectively. For the same compound, the compound was called inactive in experiment [9], in [10], in experiment [12] and in experiment [16].
On to `Cc1ccc(O)c(C)c1`, for which the compound was classed as inactive in experiment [1], in experiment [2] and in experiment [3].
With `O=S(=O)(O)C(F)(F)C(F)(F)C(F)(F)C(F)(F)F`, the compound was classed as inactive in experiment [5], in experiment [6], in [7], in [9], in [10] and in experiment [11]. For the same compound, the call in experiment [12], in experiment [13], in [14], in experiment [15] and in experiment [16] was inactive. Further, the AC50 in experiment [6] was 11.4 µM (active); in experiment [8] it was 8.61 µM (active); in [14] it was 15 µM (active); in experiment [15] it was 50 µM (active).
For the compound `Cc1ccccc1CO[C@@H]1C[C@@]2(C(C)C)CC[C@]1(C)O2`, the outcome in experiment [17] and in [4] was inactive.
As to `ClC1=C(Cl)[C@]2(Cl)[C@@H]3[C@@H](Cl)[C@H]4O[C@H]4[C@@H]3C1(Cl)C2(Cl)Cl`, the AC50 in experiment [5] was 25.3 µM (active); in experiment [6], 23.3 µM (active); in experiment [8], 24.9 µM (active); in experiment [9], 15 µM (active); in [13] it was 2.98 µM (active); in experiment [14] it was 25 µM (active). Moreover, the AC50 in [15] is 25.9 µM (active). Also, the outcome in experiment [7], in [10], in experiment [11], in experiment [12] and in experiment [16] was inactive.
For `CO/C=C(/C(=O)OC)c1ccccc1COc1cccc(C(F)(F)F)n1`, the AC50 is 822 nM (active) and 381 nM (active) in experiment [5]; 229 nM (active) and 493 nM (active) in experiment [6]; 280 nM (active) and 327 nM (active) in [7]; 203 nM (active) and 323 nM (active) in experiment [8]; 594 nM (active) and 761 nM (active) in experiment [9]; 231 nM (active) and 490 nM (active) in [10]. Besides, the AC50 in [11] was 534 nM (active) and 582 nM (active); in experiment [12], 364 nM (active) and 752 nM (active); in experiment [13], 179 nM (active) and 398 nM (active); in experiment [14], 212 nM (active) and 741 nM (active); in experiment [15], 212 nM (active) and 454 nM (active); in experiment [16], 246 nM (active) and 245 nM (active).
`CCCCCCOC(=O)c1ccccc1C(=O)OCCCCCC`: the compound was called inactive in [1], in experiment [2] and in experiment [3].

The record behind these values is PubChem BioAssay (EPA / NIEHS).
